Screening data from PubChem BioAssay.
MazEF act: activators of E. coli MazEF toxin-antitoxin RNase, primary screen, biochemical, fluorescence, uHTS | FAM/BHQ RNA-DNA oligo cleavage fluorescence, 5 h | Endoribonuclease toxin MazF (Escherichia coli (strain K12)), P0AE70 | hit rate 0.32% among 350,000 | activation, % at 20 µM; in the data active means activation above about 50%
BoNT-A LC inh2: BoNT/A light chain protease inhibitors, primary screen, biochemical, flow cytometry, MLPCN library | Botulinum neurotoxin type A light chain protease (Clostridium botulinum A str. ATCC 3502) | multiplex microsphere protease substrate cleavage | hit rate 0.17% among 360,000 | inhibition, % at 10 µM | AID 588499, 2011; further: plate controls were buffer without enzyme for full effect and enzyme alone for no effect
PfHsp40 yeast: rescue of yeast from PfHsp40 toxicity, primary screen, S. cerevisiae, ATP luminescence. S. cerevisiae expressing PfHsp40, growth rescue. growth rescue, % at 12.5 µM. hit rate 0.68% among 340,000; in the data active means growth rescue above about 28%, passing the limit was not always enough; inconclusive means no clear call, values can overlap the other calls;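 further: yeast W303a lacking pdr1 and pdr3 grown in galactose medium; growth measured after three days at 30 °C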
Autofluor counter: counter-screen for toxin protease inhibitors: compound fluorescence | compound autofluorescence counterscreen, microsphere flow cytometry; hits give high values | fluorescence intensity (test concentration not listed) | hit rate 3.1% among 360,000 | AID 624483; in the data active means fluorescence intensity above about 16000; inconclusive means no clear call, values can overlap the other calls
BoNT F protease: BoNT/F light chain protease inhibitors, primary screen, biochemical, flow cytometry, MLPCN library | Botulinum neurotoxin type F light chain protease (Clostridium botulinum) | Multiplex microsphere protease cleavage assay | inhibition, % at 10 µM | hit rate 0.22% among 360,000; in the data active means inhibition above about 35%, passing the limit was not always enough; inconclusive means no clear call, values can overlap the other calls; further: plate controls were buffer without enzyme for full effect and enzyme alone for no effect
Anthrax LF prot: Bacillus anthracis LF protease inhibitors, primary screen, biochemical, multiplex microsphere, MLPCN library; multiplex microsphere protease cleavage assay; inhibition, % at 10 µM; hit rate 0.12% among 360,000; AID 588501, 2011; further: plate controls were buffer without enzyme for full effect and enzyme alone for no effect
Target sequence (P15917 whole entry, looked up): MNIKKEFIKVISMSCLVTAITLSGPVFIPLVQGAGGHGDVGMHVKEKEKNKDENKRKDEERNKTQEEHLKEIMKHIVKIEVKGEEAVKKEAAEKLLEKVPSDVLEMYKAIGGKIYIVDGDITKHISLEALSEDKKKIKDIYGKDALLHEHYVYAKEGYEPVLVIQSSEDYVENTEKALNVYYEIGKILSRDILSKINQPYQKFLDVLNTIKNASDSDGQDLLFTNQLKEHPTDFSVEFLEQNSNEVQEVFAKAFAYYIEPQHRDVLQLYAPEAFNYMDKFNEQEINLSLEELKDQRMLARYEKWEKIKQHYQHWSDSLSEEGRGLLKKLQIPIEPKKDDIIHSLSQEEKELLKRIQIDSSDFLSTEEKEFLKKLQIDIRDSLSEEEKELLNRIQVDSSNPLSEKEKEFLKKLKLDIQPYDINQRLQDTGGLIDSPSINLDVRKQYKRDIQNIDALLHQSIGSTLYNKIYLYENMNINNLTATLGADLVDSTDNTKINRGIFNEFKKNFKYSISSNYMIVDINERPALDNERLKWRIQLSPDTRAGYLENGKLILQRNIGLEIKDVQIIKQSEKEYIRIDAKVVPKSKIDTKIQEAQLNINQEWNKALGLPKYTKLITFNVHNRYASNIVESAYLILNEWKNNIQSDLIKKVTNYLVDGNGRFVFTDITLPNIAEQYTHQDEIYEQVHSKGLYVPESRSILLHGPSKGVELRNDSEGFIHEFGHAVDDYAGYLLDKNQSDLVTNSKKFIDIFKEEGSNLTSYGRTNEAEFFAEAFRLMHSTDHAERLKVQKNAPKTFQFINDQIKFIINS
* = called active by the depositor. Only some compounds are listed: those with a hit (about 4.3% of all), similar ones and a draw of the others. Unless noted, no stated cut-off is given here; in the data, active means inhibition above about 30%; inconclusive means no clear call, values can overlap the other calls; inactive means below that.

Results for Cc1ccc2[nH]cc(S(=O)(=O)c3ccc(C)c(C)c3)c(=O)c2c1 ?
MazEF act: 9; BoNT-A LC inh2: 1; PfHsp40 yeast: 0; Autofluor counter: 3539; BoNT F protease: -5; Anthrax LF prot: -7

How did COc1ccc(C2=Nc3ccccc3C2(O)CCN2C(=O)c3ccccc3C2=O)cc1 (stereo not drawn) do in these assays?
MazEF act: 6; BoNT-A LC inh2: 0; PfHsp40 yeast: 0; Autofluor counter: 2948; BoNT F protease: -6; Anthrax LF prot: -1

What do the screens show for `Cc1cccc(NC(=O)CN2C(=O)CCS(=O)(=O)c3ccccc32)c1C`?
MazEF act: 14; BoNT-A LC inh2: -2; PfHsp40 yeast: 1; Autofluor counter: 5769; BoNT F protease: -5; Anthrax LF prot: 0

How did CCN(CCCNC(=O)C1CCC(=O)N1Cc1ccc(C)cc1)c1cccc(C)c1 (stereo not drawn) do in these assays?
MazEF act: -5; BoNT-A LC inh2: 0; PfHsp40 yeast: 1; Autofluor counter: 3196; BoNT F protease: 1; Anthrax LF prot: 0

What do the screens show for `O=C(c1[nH]c(C(F)(F)F)nc1-c1ccccc1)N1CCN(c2ccncc2)CC1`?
BoNT-A LC inh2: 0; Autofluor counter: 5406; BoNT F protease: 6; Anthrax LF prot: 4

Results for Cc1nc2ccc(NC(=O)c3cccs3)cc2s1 ?
MazEF act: 3; BoNT-A LC inh2: 0; PfHsp40 yeast: 37*; Autofluor counter: 5283; BoNT F protease: 6; Anthrax LF prot: -4

What do the screens show for `O=C(Nc1ccccc1Cl)ON=C1c2ccccc2-c2ccccc21`?
MazEF act: 8; BoNT-A LC inh2: -1; PfHsp40 yeast: 88*; Autofluor counter: 7992; BoNT F protease: -9; Anthrax LF prot: 0

Results for CCCn1nnnc1NCc1ccc(OC)cc1OC ?
MazEF act: -1; BoNT-A LC inh2: 0; PfHsp40 yeast: 0; Autofluor counter: 3552; BoNT F protease: 6; Anthrax LF prot: -7

What do the screens show for `CC(=O)/C(C#N)=C1\NC(=O)C(Cc2ccccc2Cl)S1` (stereo not drawn)?
MazEF act: 12; BoNT-A LC inh2: 1; PfHsp40 yeast: 39*; Autofluor counter: 4503; BoNT F protease: 11; Anthrax LF prot: -1

How did CCC(Sc1ncccc1C(=O)OCCN1CCCC1=O)C(=O)NCc1ccco1 (stereo not drawn) do in these assays?
MazEF act: 4; BoNT-A LC inh2: 6; PfHsp40 yeast: 1; Autofluor counter: 20951*; BoNT F protease: 8; Anthrax LF prot: -7

How did CSc1ccccc1C(=O)OCC(=O)Nc1ccc(N2CCOCC2)cc1 do in these assays?
MazEF act: 3; BoNT-A LC inh2: 0; PfHsp40 yeast: -1; Autofluor counter: 3865; BoNT F protease: -28; Anthrax LF prot: -13

How did O=C(CSc1nccc(=O)[nH]1)c1ccccc1Br do in these assays?
MazEF act: -8; BoNT-A LC inh2: 0; PfHsp40 yeast: 0; Autofluor counter: 16683*; BoNT F protease: -2; Anthrax LF prot: -3

What do the screens show for `CCC(=O)NC(c1ccc(Cl)cc1Cl)c1ccc2cccnc2c1O` (stereo not drawn)?
MazEF act: -3; BoNT-A LC inh2: -2; PfHsp40 yeast: 122*; Autofluor counter: 4465; BoNT F protease: inconclusive; Anthrax LF prot: -6

Results for O=[N+]([O-])c1ccc(NC(=S)NCc2ccncc2)cc1 ?
MazEF act: -19; BoNT-A LC inh2: 0; PfHsp40 yeast: 1; Autofluor counter: 2549; BoNT F protease: 2; Anthrax LF prot: -2

How did CC(C)(C)C1CCc2onc(C(=O)NCc3ccc(F)cc3)c2C1 (stereo not drawn) do in these assays?
MazEF act: 2; BoNT-A LC inh2: 1; PfHsp40 yeast: 7; Autofluor counter: 22455*; BoNT F protease: 0; Anthrax LF prot: 0

How did CC(=O)Nc1ccc(S(=O)(=O)N2CCN(c3cc4c(cc3[N+](=O)[O-])n(C)c(=O)n4C)CC2)cc1 do in these assays?
MazEF act: 8; BoNT-A LC inh2: 7; PfHsp40 yeast: -1; Autofluor counter: 21248*; BoNT F protease: 7; Anthrax LF prot: -8

How did O=C(Nc1ccc2ccccc2c1)c1nn(C23CC4CC(CC(C4)C2)C3)cc1Br do in these assays?
MazEF act: -6; BoNT-A LC inh2: -2; PfHsp40 yeast: -1; Autofluor counter: 23799*; BoNT F protease: -6; Anthrax LF prot: -3

How did Cc1ccc2nc(C3CCCCC3)c(CC(C)(C)C)n2c1 do in these assays?
BoNT-A LC inh2: -1; Autofluor counter: 4288; BoNT F protease: -10; Anthrax LF prot: -3

How did COc1ccc(CCNC2CC(=O)N(CCc3ccccc3)C2=O)cc1 (stereo not drawn) do in these assays?
MazEF act: 2; BoNT-A LC inh2: -1; PfHsp40 yeast: 0; Autofluor counter: 7127; BoNT F protease: -14; Anthrax LF prot: -2

What do the screens show for `COc1cc(C2C(=O)N(C3CCCC3)CC(=O)N2Cc2ccco2)ccc1OC(C)C` (stereo not drawn)?
MazEF act: -4; BoNT-A LC inh2: 5; PfHsp40 yeast: 0; Autofluor counter: 21363*; BoNT F protease: 5; Anthrax LF prot: -2

What do the screens show for `Cn1c(=O)c2c(nc(CN3CCN(C(=O)c4ccco4)CC3)n2Cc2cccc(Cl)c2)n(C)c1=O`?
MazEF act: 2; BoNT-A LC inh2: 0; PfHsp40 yeast: -1; Autofluor counter: 22343*; BoNT F protease: -1; Anthrax LF prot: 0

What do the screens show for `CC(C)NS(=O)(=O)c1ccc(NC(=O)C(C)OC(=O)CCC(=O)c2cccs2)cc1` (stereo not drawn)?
MazEF act: 5; BoNT-A LC inh2: inconclusive; PfHsp40 yeast: -1; Autofluor counter: inconclusive; BoNT F protease: inconclusive; Anthrax LF prot: inconclusive

What do the screens show for `O=[N+]([O-])c1ccc2nccn2c1`?
MazEF act: 5; BoNT-A LC inh2: -2; PfHsp40 yeast: -1; Autofluor counter: 24475*; BoNT F protease: -2; Anthrax LF prot: 1

What do the screens show for `CCOC(=O)c1cnc(-n2nc(C)cc2C)nc1NCCO`?
MazEF act: -13; BoNT-A LC inh2: -1; PfHsp40 yeast: 0; Autofluor counter: 22604*; BoNT F protease: -2; Anthrax LF prot: -1

Results for CC1(C)Cc2c(c(N3CCOCC3)nc3sc4c(NCc5ccccc5)nnnc4c23)CS1 ?
MazEF act: -33; BoNT-A LC inh2: -1; PfHsp40 yeast: 0; Autofluor counter: 23609*; BoNT F protease: 0; Anthrax LF prot: -2

Results for CCCCCCCCNC(=O)/C(C#N)=C/c1ccccc1[N+](=O)[O-] ?
MazEF act: 122*; BoNT-A LC inh2: 0; PfHsp40 yeast: 355*; Autofluor counter: 1924; BoNT F protease: 2; Anthrax LF prot: -1

Results for CCOC(=O)C1CCCN(c2nnnn2-c2ccccc2)C1 (stereo not drawn) ?
MazEF act: 8; BoNT-A LC inh2: 1; PfHsp40 yeast: 1; Autofluor counter: 4018; BoNT F protease: 4; Anthrax LF prot: 0
